These results are taken from PubChem BioAssay (NCATS).

In assay [1] the target is Cellular tumor antigen p53 (Homo sapiens) (UniProt P04637). The assay is described as follows: Primary qHTS for small molecule compounds that upregulate eGFP-tagged delta133p53alpha (in N-terminal) cells. (AID 2060322). Also: nearly all actives have a fitted effect of over 75% in size. Also: potency is read from the fitted curve at half-maximal effect.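 As to activation: cells pre-induced with doxycycline then dosed without doxycycline; 0% = DMSO vehicle and 100% = reference activator.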 The settings on record: NCI-H358 eGFP-delta133p53alpha fluorescence, 24 h; activation: hits give high values. In a few lines: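 NCI-H358 cells pre-induced 24 h with 10 ng/ml doxycycline for eGFP-delta133p53alpha, plated dox-free and exposed 24 h at 37C to titrated compounds. Fixed, Hoechst-stained; gated GFP peak intensity by laser scanning cytometry, normalized to DMSO (0%) and 57.5 uM 5-azacytidine (100%).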

The target of assay [2] is Aldehyde dehydrogenase, mitochondrial (Homo sapiens) (UniProt P05091). In words: qHTS for Inhibitors of the Aldehyde Dehydrogenase Family (ALDH2) Primary screen (AID 2061308).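 Also: plate controls were vehicle for no effect and reference inhibitor for full effect; nearly all actives have a fitted effect of over 55% in size.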 The settings on record: ALDH2 enzyme inhibition qHTS, 1536-well; series mostly up to 56 µM. (In qHTS, concentration-response curves come from the screen itself.)
Assay [3] is described as follows: BET inhibitor-based combinations targeting novel dependencies in MECOM-rearranged (r) AML: OCI-AML3 cell line (AID 2202232). Also: potency is read from the fitted curve at half-maximal effect; nearly all actives have a fitted effect of over 35% in size. The settings on record: CellTiter-Glo luminescence, 48 h; Potency: OCI-AML3 viability; series mostly up to 46 µM. In a few lines:
(§1)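 Viability of cells (500 per well) is scored by luminescent CellTiter-Glo at 48 hr post-dosing. Eleven-point titrations are normalized to DMSO and empty controls and reduced to AUC values.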

Assay [4] in a line: BET inhibitor-based combinations targeting novel dependencies in MECOM-rearranged (r) AML: MV-4-11 cell line (AID 2202233). Also: potency is read from the fitted curve at half-maximal effect; nearly all actives have a fitted effect of over 45% in size. The settings on record: MV-4-11 AML viability, CellTiter-Glo luminescence, 48 h; series mostly up to 46 µM. The gist of the method: (§2)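 Using pin-tool transfer, drugs were added in 11 doses to cells (500/well), incubated 48 hr, and assessed with CellTiter-Glo. Z-AUC is a mean-centring transformation applied separately to each screened line.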
A general note: In ATP-based viability assays light output follows the ATP content of the culture.

Assay [5] is described as follows: BET inhibitor-based combinations targeting novel dependencies in MECOM-rearranged (r) AML: HNT-34 cell line (AID 2202234). Also: potency is read from the fitted curve at half-maximal effect; nearly all actives have a fitted effect of over 35% in size. The settings on record: HNT-34 AML viability, CellTiter-Glo luminescence, 48 h; series mostly up to 46 µM. The gist of the method:
as §2

A short description of assay [6]: BET inhibitor-based combinations targeting novel dependencies in MECOM-rearranged (r) AML: UCSD-AML1 cell line (AID 2202235). Also: potency is read from the fitted curve at half-maximal effect; nearly all actives have a fitted effect of over 40% in size. The settings on record: UCSD-AML1 AML cells viability, CellTiter-Glo, 48 h; series mostly up to 46 µM. In a few lines: as §2
A short description of assay [7]: BET inhibitor-based combinations targeting novel dependencies in MECOM-rearranged (r) AML: AML-191 cell line (AID 2202236; also: potency is read from the fitted curve at half-maximal effect; nearly all actives have a fitted effect of over 35% in size). The settings on record: AML-191 viability, CellTiter-Glo luminescence, 48 h; series mostly up to 46 µM. In a few lines: as §1
Assay [8] has as its target Cellular tumor antigen p53 (Homo sapiens) (UniProt P04637). In words: Primary qHTS for small molecule compounds that upregulate eGFP-tagged delta133p53alpha (in C-terminal) cells. (AID 2060324).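 Also: 0% = DMSO wells and 100% = 57.5 µM 5-azacytidine.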 The settings on record: NCI-H358 delta133p53alpha-eGFP (C-terminal tag), GFP fluorescence imaging, 24 h; series mostly up to 57.5 µM. In a few lines: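 Read-out: gated-cell GFP peak intensity (laser scanning cytometer), plate-normalized with DMSO as 0% activity, after 24 h compound exposure at 37C. Cells were C-terminal eGFP-tagged delta133p53alpha NCI-H358, doxycycline-induced (100 ng/ml, 24 h) before plating.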

Assay [9] addresses Retinaldehyde dehydrogenase 3 (Homo sapiens) (UniProt P47895). In words: qHTS for Inhibitors of the Aldehyde Dehydrogenase Family (ALDH1A3) Primary screen (AID 2061315).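 Also: plate controls were DMSO vehicle for no effect and reference inhibitor for full effect.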 The settings on record: ALDH inhibition qHTS; series mostly up to 56 µM.
Assay [10] concerns the target Aldehyde dehydrogenase, mitochondrial (Homo sapiens) (UniProt P05091). The assay is described as follows: qHTS for Inhibitors of the Aldehyde Dehydrogenase Family (ALDH2) Validation screens (AID 2061302; active = well fitted inhibition curve with a large enough effect; title and protocol of this record describe different tests;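 also: plate controls were DMSO vehicle for no effect and maximal DPI positive control response for full effect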). The settings on record: ALDH inhibition qHTS; series mostly up to 42.6 µM.

Each structure is given as a SMILES string. Results filed as inconclusive are left out. A structure can be active in one record and inactive in another. Unmarked numbers belong to inactive results. Calls of active or inactive are those of the source. Unless noted, calls follow the shape of the dose curve; as a rule, active = well fitted curve in the direction sought with a large enough effect; inconclusive = small, poorly fitted or top-dose-only effect, or another doubt; inactive = no such curve, though single readings can be large; an effect the other way counts as inactive or inconclusive.

Chain of Cellular tumor antigen p53 (Homo sapiens) (P04637 whole entry, looked up): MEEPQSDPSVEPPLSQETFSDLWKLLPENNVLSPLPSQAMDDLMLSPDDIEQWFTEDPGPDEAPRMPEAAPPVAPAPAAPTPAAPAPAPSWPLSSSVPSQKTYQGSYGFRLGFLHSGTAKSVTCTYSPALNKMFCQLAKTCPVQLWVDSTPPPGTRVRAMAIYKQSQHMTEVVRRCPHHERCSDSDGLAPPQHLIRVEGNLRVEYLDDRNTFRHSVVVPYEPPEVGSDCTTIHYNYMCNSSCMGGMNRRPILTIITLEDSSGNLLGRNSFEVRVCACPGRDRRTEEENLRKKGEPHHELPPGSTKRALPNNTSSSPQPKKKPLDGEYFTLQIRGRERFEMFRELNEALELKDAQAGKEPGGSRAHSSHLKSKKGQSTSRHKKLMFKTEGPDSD

As to `COc1cc(N2CCC(O)CC2)ccc1Nc1cc(Nc2ccccc2S(=O)(=O)C(C)C)c2cc[nH]c2n1`, the Potency in [1] was 16.6 µM (active); in assay [3], 18.6 µM (active); in assay [4], 18.6 µM (active); in [5], 18.6 µM (active); in [6] it was 26.3 µM (active); in assay [7], 16.6 µM (active). The activation in [1] is -59.5%. In addition, in [2], the Potency entry is “inactive”.
On to `O=C(O)C1=CC(=C(c2ccc(O)c(C(=O)O)c2)c2ccc(O)c(C(=O)O)c2)C=CC1=O`, for which the activation in assay [1] was -71.6%. Besides, the Potency result in assay [8] was “inactive”.
The corresponding values for `NC1(C(=O)O)CCc2cc(C(=O)O)ccc21` (stereo not given) are 7.39% and “inactive”.
Regarding `Cc1nc2c(-c3cnc(N)nc3)nc(N3CCOCC3)nc2n1C(C)C`, the results for the Potency in assay [1] and in [5] were 9.66 µM (active) and 0.525 µM (active), respectively. In assay [1], the activation was 14.3%. For the same compound, the Potency entry in [2] and in assay [9] was “inactive” in each case.
For `CC(=O)N[C@H](C(=O)O)C(C)(C)SN=O`, the activation in assay [1] was -54.1%. The Potency entry in assay [8] and in assay [10] was “inactive” in each case.
